The results in this text go back to PubChem BioAssay (NCI).

The structures appear in SMILES notation. This is part of a sample that, as a whole, favours compounds with a hit. Of some 83,000 tested, about 20% had one in any assay.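 How to read the values: 0–100, growth inhibition (40 = 60% inhibited); 0, no net growth; -100 to 0, cell death (-40 = 40% of starting cells died; -100 = all dead).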 Values without a mark were called inactive. The source made the active and inactive calls. The calls were made as follows: active = growth percent below 10; inactive = the rest.

Common to all, as to assay: NCI-60 one-dose screen, 48 h (100 = growth as untreated, 0 = no growth, -100 = all killed)
Conditions in all cases: 10 µM unless noted

The subject of experiment [1] is T-47D breast.
Experiment [2] relates to BT-549 breast.
Experiment [3] has as its system MDA-MB-435 melanoma.
Experiment [4] concerns SW-620 colon.
In experiment [5] the test system is MCF7 breast.
Experiment [6] concerns HCT-116 colon.
In experiment [7] the test system is HCC-2998 colon.
Experiment [8] relates to KM12 colon.

As for `CCN(CC)c1ccc(CNc2cc(C)nc3ccc(OC)cc23)cc1`, the growth in experiment [1] was 80%; in experiment [2], 79.6%; in experiment [3], -16.5% (active); in experiment [4] it was -74.6% (active); in experiment [5] it was 76.7%; in experiment [6] it was 54.8%. The growth is -92.6% (active) in experiment [7] and 28.4% in experiment [8].

Regarding `CCN(CC)CC#CCOC(=O)[C@]1(C)CCC[C@@]2(C)[C@H]1CC(C=O)=C1C=C(C(C)C)CC[C@@H]12`, the growth in experiment [1] is 41.8%; in experiment [2], 53%; in experiment [3] it was 76.4%; in experiment [4], 57.2%; in experiment [5] it was 68.1%; in experiment [6], 36.1%. Moreover, the values for the growth in experiment [7] and in experiment [8] were 94.6% and 55.3%, respectively.

`O=C1C(Cl)=C(Cl)C(=O)c2c1nc1n2CCCC1`: the growth in experiment [1] was 48.3%; in experiment [2], 95.5%; in experiment [3] it was 115%; in experiment [4], 81.6%; in experiment [5], 70%; in experiment [6], 84.1%. Further, the growth was 52.5% in experiment [7] and 80.5% in experiment [8].

For `COc1cc2c(c(OC)c1OC)-c1ccc(N=NC(N)=S)c(=O)cc1[C@@H](NC(C)=O)CC2`, the growth was 62.2% in experiment [1]; -37.5% (active) in experiment [2]; 0.0927% (active) in experiment [3]; 17.3% in experiment [4]; 8.57% (active) in experiment [5]; -28.4% (active) in experiment [6]. In addition, the results for the growth in experiment [7] and in experiment [8] were -13.6% (active) and -31.1% (active), respectively.

Turning to `Clc1cccc(Nc2nc(Nc3cnc4ccccc4c3)c3[nH]cnc3n2)c1`, the growth is 53.7% in experiment [1]; 73.7% in experiment [2]; 84.4% in experiment [3]; 98.1% in experiment [4]; 64.9% in experiment [5]; 76.4% in experiment [6]. Further, the growth in experiment [7] is 100%; in experiment [8], 92.8%.

As for `COc1cc(C(=O)/C=C/c2c(C)n([O-])c3ccc(C)cc3[n+]2=O)cc(OC)c1OC`, the growth in experiment [1] was 17.6%; in experiment [2], 76.7%; in experiment [3] it was 60.1%; in experiment [4] it was 0.477% (active); in experiment [5], 29.4%; in experiment [6], 15%. The results for the growth in experiment [7] and in experiment [8] were 104% and 34.8%, respectively.

As for `COc1ccc(C2c3ccc4ccccc4c3Oc3ncnc(N)c32)cc1` (stereo not drawn), the growth in experiment [1] was 60.1%; in experiment [2], 88.3%; in experiment [3], 8.46% (active); in experiment [4], 76.8%; in experiment [5], 68.1%; in experiment [6], 92.9%. Moreover, the growth was 104% in experiment [7] and 72.4% in experiment [8].

Consider `CCOC(=S)SCc1ccc(Cl)cc1`, for which the growth is 120% in experiment [1]; 96.3% in experiment [2]; 101% in experiment [3]; 101% in experiment [4]; 103% in experiment [5]; 92.3% in experiment [6]. Further, the growth in experiment [7] is 131%; in experiment [8] it was 108%.

With `Cc1cc(N/N=C/c2nc(-c3ccc(Cl)cc3)oc2C)c2cc(Br)ccc2n1`, the growth is 74.5% in experiment [1]; 94% in experiment [2]; -38.8% (active) in experiment [3]; -65.4% (active) in experiment [4]; -77.8% (active) in experiment [5]; 4.35% (active) in experiment [6]. The growth in experiment [7] is 89.9%; in experiment [8], 55.3%.

Take `CSc1[nH]c2ncnc(N)c2c1C#N`: the growth was 97.3% in experiment [1]; 85.9% in experiment [2]; 102% in experiment [3]; 128% in experiment [4]; 100% in experiment [5]; 102% in experiment [6]. Besides, the values for the growth in experiment [7] and in experiment [8] were 108% and 122%, respectively.

Regarding `O=C(Nc1ccc(CN2CCOCC2)cc1)c1[nH]ncc1Nc1ncnc2sccc12`, the growth in experiment [1] was 17.5%; in experiment [2], -8.71% (active); in experiment [3] it was 18.1%; in experiment [4], 5.35% (active); in experiment [5], 8.76% (active); in experiment [6] it was 6.07% (active). In addition, the figures for the growth in experiment [7] and in experiment [8] were -9.48% (active) and 0.0776% (active), respectively.

`CCCCCCCCCC(=O)Oc1ccc(/C(=C(/C)Cc2cccc(OC)c2)c2ccc(OCCN(C)C)cc2)cc1`: the growth in experiment [1] is 69.4%; in experiment [2], 108%; in experiment [3], 103%; in experiment [4], 104%; in experiment [5], 58.2%; in experiment [6], 102%. The growth in experiment [7] was 100%; in experiment [8], 104%.

Consider `COc1ccc(OCC(=O)Nc2ccc(-c3nc4ccccc4s3)cc2C)cc1`, for which the growth in experiment [1] is 30.4%; in experiment [2], 91.9%; in experiment [3], 101%; in experiment [4], 97%; in experiment [5], 29.9%; in experiment [6], 74%. For the same compound, the growth in experiment [7] was 90.4%; in experiment [8] it was 107%.

For `C=C1CC2(OC1=O)C(=O)N(CCCCCCCCCCCCN1C(=O)C3(CC(=C)C(=O)O3)c3ccccc31)c1ccccc12` (stereo not drawn), the growth in experiment [1] was 64.8%; in experiment [2] it was 84%; in experiment [3], 73.1%; in experiment [4] it was 26.1%; in experiment [5], 38%; in experiment [6] it was 61.3%. Also, the growth in experiment [7] was 92.8%; in experiment [8], 93.6%.

In the case of `CN(C)CCOc1ccc(-c2nc3ccc(-c4nc5ccc(N6CCN(C)CC6)cc5[nH]4)cc3[nH]2)cc1`, the growth in experiment [1] is 55.3%; in experiment [2] it was 74.2%; in experiment [3] it was 61.2%; in experiment [4] it was 66.3%; in experiment [5] it was 35.5%; in experiment [6], 48.3%. Moreover, the growth was 99% in experiment [7] and 57.3% in experiment [8].

`CC(=O)CC(C)(C)c1ccc(Cl)cc1`: the growth in experiment [1] was 94.2%; in experiment [2] it was 101%; in experiment [3] it was 104%; in experiment [4], 100%; in experiment [5] it was 105%; in experiment [6], 97.5%. In addition, the growth in experiment [7] was 98.7%; in experiment [8], 108%.
